Data taken from paper PMC5540273 (PLoS ONE, 2017).

Columns and labels:
Details in all cases: concentration: 1 μM, replicates: in singlicate; n = 1
[1] = system: RPS6KA4(Kin.Dom.1-N-terminal)
[2] = system: RPS6KA4(Kin.Dom.2-C-terminal)
[3] = system: RPS6KA5(Kin.Dom.1-N-terminal)
[4] = system: RPS6KA5(Kin.Dom.2-C-terminal)
[5] = system: T1, RSK1(Kin.Dom.1-N-terminal)
T1 construct: gene RPS6KA1

[6] = system: T2, RSK1(Kin.Dom.2-C-terminal)
T2 construct: gene RPS6KA1

[7] = system: T3, RSK2(Kin.Dom.1-N-terminal)
T3 construct: gene RPS6KA3

[8] = system: T4, RSK2(Kin.Dom.2-C-terminal)
T4 construct: gene RPS6KA3

[9] = system: T5, RSK3(Kin.Dom.1-N-terminal)
T5 construct: gene RPS6KA2

[10] = system: T6, RSK3(Kin.Dom.2-C-terminal)
T6 construct: gene RPS6KA2
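Further: KINOMEscan kinase panel screen.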

SMILES | %Inh [1] [%] | %Inh [2] [%] | %Inh [3] [%] | %Inh [4] [%] | %Inh [5] [%] | %Inh [6] [%] | %Inh [7] [%] | %Inh [8] [%] | %Inh [9] [%] | %Inh [10] [%]
CC(C)c1nc(-c2cccc(NS(=O)(=O)c3c(F)cccc3F)c2F)c(-c2ccnc(Nc3ccc(N4CCOCC4)nc3)n2)s1 [GSK2008607] | 0 | 0 | 2 | 0 | 100 | 12 | 41 | 0 | 45 | 0
Cc1ccc(C(=O)N2CC[C@@H](O)C2)cc1-n1c(C)cc(OCc2ccc(F)cc2F)c(Br)c1=O | 2 | 0 | 0 | 0 | 0 | 0 | 0 | 0 | 0 | 18
CCn1c(-c2nonc2N)nc2c(C#CC(C)(C)O)nc(OC[C@H](N)c3ccccc3)cc21 [GSK943949] | 0 | 57 | 6 | 0 | 59 | 0 | 0 | 0 | 0 | 0
O=C(Nc1ccccc1F)NC1CCN(c2ccnc(Nc3ccc(F)cc3)n2)CC1 [GSK1379800] | 9 | 0 | 0 | 26 | 19 | 0 | 0 | 0 | 0 | 0
C[C@@H]1CC[C@@H](C(=O)Nc2ccccc2)CN1c1cc(-c2ccc3c(N)n[nH]c3c2)nc(N)n1 [GSK2286062] | 4 | 0 | 6 | 2 | 14 | 3 | 7 | 19 | 2 | 24
CC(=O)Nc1nc2cnc(Nc3cc(NC(=O)c4cccc(C5(C#N)CC5)c4Cl)ccc3C)nc2s1 | 0 | 0 | 14 | 5 | 0 | 25 | 0 | 0 | 0 | 10
Cc1cccc(NC(=O)Nc2ccc(Oc3ncnc4ccn(C)c34)cc2)c1 | 0 | 0 | 0 | 0 | 0 | 0 | 0 | 2 | 0 | 0
Nc1ncnc2c1nc(-c1ccccc1)n2-c1ccccc1 [SKF-97293] | 9 | 10 | 16 | 11 | 19 | 0 | 40 | 27 | 18 | 0
COc1cc(Nc2nccc(N3CCC(NC(=O)Nc4cccc(C(C)=O)c4)C3)n2)cc(OC)c1OC (centres unmarked) [GSK1379753] | 7 | 0 | 9 | 6 | 15 | 5 | 10 | 67 | 17 | 0
O=C(Nc1n[nH]c2cc(-c3ccoc3)ccc12)C1CC1 [SB-738481] | 0 | 11 | 0 | 0 | 12 | 0 | 1 | 0 | 0 | 2
O=c1[nH]cc(-c2ccc(N3CCOCC3)cc2)c2sc(-c3cn[nH]c3)cc12 [GSK2276055] | 2 | 0 | 0 | 28 | 29 | 24 | 23 | 7 | 14 | 22
